GLP-1R agonist: qHTS of GLP-1 Receptor Agonists; Glucagon-like peptide 1 receptor (Homo sapiens), P43220; HEK293 GLP-1R CRE-luciferase, luminescence, 4-6 h; cells express a hypersensitive GLP-1R form; Potency, µM (highest dose often 45.6 µM), usual class: activators; actives 0.007% (n = 380,000)
Target sequence (P43220 whole entry, looked up): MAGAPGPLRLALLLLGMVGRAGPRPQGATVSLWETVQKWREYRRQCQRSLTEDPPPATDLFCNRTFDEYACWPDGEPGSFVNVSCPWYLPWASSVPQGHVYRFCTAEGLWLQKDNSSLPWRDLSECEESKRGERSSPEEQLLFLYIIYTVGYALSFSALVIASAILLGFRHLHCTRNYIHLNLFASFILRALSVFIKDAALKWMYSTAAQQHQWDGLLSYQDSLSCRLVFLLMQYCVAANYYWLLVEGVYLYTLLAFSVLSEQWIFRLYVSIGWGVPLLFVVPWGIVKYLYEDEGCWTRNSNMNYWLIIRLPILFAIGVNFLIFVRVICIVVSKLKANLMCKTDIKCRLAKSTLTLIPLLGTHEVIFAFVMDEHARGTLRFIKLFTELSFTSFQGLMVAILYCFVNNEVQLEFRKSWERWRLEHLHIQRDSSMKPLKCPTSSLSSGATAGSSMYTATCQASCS
GLP1R inv ag: qHTS of GLP-1 Receptor Inverse Agonists (Inhibition Mode); Glucagon-like peptide 1 receptor (Homo sapiens), P43220; HEK293 GLP-1R CRE-luciferase, luminescence, 24 h; GLP-1R form is constitutively active; Potency, µM (doses to about 38.3 µM), actives largely listed as inhibitors; actives 1.6% (n = 410,000); also: nearly all actives have a fitted effect of over 55% in size
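Cells are plated, allowed 12 hours at 37 deg C, then treated with compounds for 24 hr before luciferase detection reagent is added and luminescence is read after 12 min at room temperature. The HEK293 line carries constitutively active GLP-1R with a cAMP-responsive reporter.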
Tb PFK inh: qHTS Assay to Find Inhibitors of T. brucei phosphofructokinase | T. brucei PFK, ADP-Glo luminescence | Potency, µM (doses to about 57.5 µM), most hits filed as inhibitors | ATP-dependent 6-phosphofructokinase (Trypanosoma brucei brucei), O15648 | actives 0.17% (n = 330,000) | AID 485367, 2010; also: nearly all actives have a fitted effect of over 60% in size
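Luminescent ADP detection (ADP-Glo, two-step: ATP depletion then ADP-to-ATP conversion for luciferase) reported PFK activity after 45 min room-temperature reaction of 1.25 nM enzyme with 0.5 mM F6P and 0.1 mM ATP at pH 8.0.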
HEK293 tox: qHTS of GLP-1 Receptor Inverse Agonists: Cytotox Screen | Potency, µM (doses to about 38.3 µM), usual class: inhibitors | actives 0.13% (n = 410,000) | HEK293 cAMP-luciferase reporter cells, luminescence, 24 h;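 also: loss of luciferase light is scored as toxicity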
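Compound-treated cells are incubated 24 hr at 37 deg C under 5% CO2 after a 12 hour attachment period, then luciferase detection reagent is added and luminescence is measured following 12 min at room temperature; lowered signal indicates toxicity.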
Tb PGK inh: qHTS Assay to Find Inhibitors of Phosphoglycerate Kinase; Phosphoglycerate kinase, glycosomal (Trypanosoma brucei brucei), P07378; PGK/GAPDH coupled, Kinase-Glo luminescence, 60 min; Potency, µM (series often up to 57.5 µM), actives largely listed as inhibitors; actives 0.043% (n = 380,000); AID 602233, 2012; also: nearly all actives have a fitted effect of over 60% in size
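Recombinant glycosomal PGK reaction used 1,3-bisphosphoglycerate generated in-well by GAPDH (100nM final) in 100mM TEA pH 7.6, 5mM MgCl2, 0.01% Tween-20. After 60 minutes at room temperature, ATP was read by Kinase-Glo Plus luminescence end-point.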
Pin1 inhibitor: qHTS Assay to Find Inhibitors of Pin1. Peptidyl-prolyl cis-trans isomerase NIMA-interacting 1 (Homo sapiens), Q13526. Pin1 FP peptide displacement, HiFluor488, 10 min. Potency, µM (doses to about 115 µM), most hits filed as inhibitors. actives 0.009% (n = 390,000). AID 504891, 2011; active = well fitted inhibition curve with a large enough effect in the polarisation, with a control signal flat, not every such curve was filed as active; inconclusive = small, poorly fitted or top-dose-only effect, or effect the other way, or a change in a side signal; inactive = no such curve, though single readings can be large or run the other way; the % refers to the polarisation
Target sequence (Q13526 whole entry, looked up): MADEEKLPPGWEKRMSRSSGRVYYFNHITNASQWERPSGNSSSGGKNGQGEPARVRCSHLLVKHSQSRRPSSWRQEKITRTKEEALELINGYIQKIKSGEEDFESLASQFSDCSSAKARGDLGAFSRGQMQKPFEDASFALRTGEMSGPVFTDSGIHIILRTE
Hits are given with their value; n = inactive; u = inconclusive; x = not tested or not shown; [ ] = dose if it differs, or a comment. Rows were chosen to be rich in hits. Some 1.8% of all compounds tested hit in one or more screens of this group. Unless noted, calls follow the shape of the dose curve; as a rule, active = well fitted curve in the direction sought with a large enough effect; inconclusive = small, poorly fitted or top-dose-only effect, or another doubt; inactive = no such curve, though single readings can be large; an effect the other way counts as inactive or inconclusive.

SMILES | GLP-1R agonist | GLP1R inv ag | Tb PFK inh | HEK293 tox | Tb PGK inh | Pin1 inhibitor
Cn1nnnc1Sc1ncnc2scc(-c3ccc(S(C)(=O)=O)cc3)c12 | x | x | x | x | x | n
O=C(Oc1ccc(Cl)c2cccnc12)c1cccnc1 | n | 3.2µM | n | u | n | n
CC(C)(C)C(=O)CSc1ncnc2c1cnn2Cc1ccccc1 | n | 3.55µM | n | n | n | n
Cc1ccc(/C=C/C(O)=C2/C(=O)N(C)C3(C)CC2c2ccccc2O3)cc1 (stereo not given) | n | 2.2µM | n | n | n | n
O=C(Nc1nc(-c2cccs2)cs1)c1ccc(S(=O)(=O)N2CCCCC2)cc1 | n | u | n | n | n | n
O=[S+]([O-])(c1c(F)cccc1F)N1CCN([S+](=O)([O-])c2c(F)c(F)c(F)c(F)c2F)CC1 | x | x | x | x | x | n
NC(=S)Nc1nc2ccccc2s1 | n | 4.47µM | n | u | n | n
CCNC(=S)N1CCC(Cc2ccccc2)CC1 | n | u | n | n | n | n
Cc1cc2c(s1)c1cnn(Cc3ccc(C(C)(C)C)cc3)c(=O)c1n2C | x | x | x | x | x | n
COc1ccc(/C=N\n2nnc3ccccc32)cc1 | n | 5.6µM | n | n | n | n
N=c1c2c(ncn1-c1ccccc1)Oc1ccc3ccccc3c1C2c1ccc2c(c1)OCCO2 (stereo not given) | x | x | x | x | x | n
Cc1cc(C)n(-c2nc3ccccc3c(=O)n2OCC#N)n1 | n | 3.2µM | n | u | n | n
Cc1ccc(Cn2c(=O)c3ccccc3n3c(-c4ccccc4)nnc23)cc1 | x | n | x | n | n | n
CCCCC[C@@H](C)N1C[C@@H](COCc2ccccc2)Oc2cc(N3CC[C@@H](O)C3)ccc2S1(=O)=O | n | 14.1µM | x | n | x | x
Cc1ccc(OCc2nc(-c3ccccn3)n[nH]2)cc1 | n | u | n | 2.51µM | n | n
O=C1NC(=O)C2(CCc3ccccc32)N1 (stereo not given) | n | n | n | n | n | n
O=C(c1cc(-c2cccc(Br)c2)nc2ccccc12)N1CCCC1 | n | 10µM | n | n | n | n
COc1ccc(C2Nc3ccccc3C(=O)N2Cc2ccccc2)cc1COc1cccc(C)c1 (stereo not given) | x | x | x | x | x | n
O=S(=O)(c1ccc2c(c1)OCCO2)N1CCN(S(=O)(=O)c2cccs2)CC1 | x | x | x | x | x | n
COc1cc(NC(=O)CN2C(=O)c3ccccc3Sc3ccc(C(=O)N4CCCC4)cc32)cc(OC)c1 | x | n | x | n | n | n
Cc1ccc(CN2CCSc3ccc(C(=O)NCCCN4CCN(C)CC4)cc32)cc1 | n | 5.6µM | n | u | n | n
CC(C)(CO)NCc1cccc(OCc2ccc(Cl)cc2)c1 | n | u | n | n | n | n
O=C(Nc1nc(-c2cccs2)cs1)c1cccc(S(=O)(=O)N2CCCCCC2)c1 | n | 5.6µM | n | n | n | n
C=CCN1C(=O)C2(c3ccccc31)C1CCCC=C1C(C#N)=C(N)C2(C#N)C#N (stereo not given) | n | 4.5µM | n | n | n | u
CC(C)(C)C1CCc2c(sc3nc(-c4cc5cc(Cl)ccc5oc4=O)[nH]c(=O)c23)C1 (stereo not given) | x | n | x | n | n | n
SMILES | GLP-1R agonist | GLP1R inv ag | Tb PFK inh | HEK293 tox | Tb PGK inh | Pin1 inhibitor
O=[N+]([O-])c1ccc(CN2CCOCCOCCN(Cc3ccc([N+](=O)[O-])cc3)CCOCC2)cc1 | n | 10µM | n | n | n | n
COc1cc(-c2nnc(SCC(=O)N3c4ccccc4Sc4ccccc43)o2)cc(OC)c1OC | n | 1.26µM | n | n | n | n
Cn1cc(P(=O)(c2ccccc2)c2ccccc2)c2ccccc21 | x | x | x | x | x | n
Fc1ccc2cnc(-c3ccccc3)c(-c3ccc(C(F)(F)F)cc3)c2c1 | n | 13µM | n | n | n | u
CN1CCN(c2ccc(S(=O)(=O)N3CCCCC3)cc2NC(=O)/C=C/c2ccc(Cl)c([N+](=O)[O-])c2)CC1 | n | u | n | 10µM | n | n
CCCSc1cc(N2CCOCC2)nc(-c2ccccc2Cl)n1 | n | 10µM | n | n | n | n
CCOC(=O)c1ccc(NC(=O)c2c(NC(C)=O)sc3c2CCC(C)C3)cc1 (stereo not given) | x | n | x | n | n | n
C=C[C@]1(C)C[C@@H](OC(=O)CO)[C@]2(C)C(C)CC[C@]3(CCC(=O)[C@H]32)[C@@H](C)[C@@H]1O (stereo not given in full) | n | x | x | x | x | x
CCC[C@@H]1CC(C(=O)NC(C2O[C@H](SC)C(OP(=O)(O)O)[C@H](O)[C@H]2O)[C@H](C)Cl)N(C)C1 (stereo not given in full) | n | x | x | x | x | x
COCC1CCCN(C(=O)c2ccc3oc(Cc4ccc(Cl)cc4)nc3c2)C1 (stereo not given) | n | 10µM | n | n | n | n
CCN(CC)CCNC(=O)c1ccc(NC(=O)c2cn(-c3ccccc3)nc2-c2cccs2)cc1 | n | u | n | n | n | n
Cc1cc(C)n(CC(O)Cn2c3ccccc3c3ccccc32)c(=O)n1 (stereo not given) | n | n | n | n | n[11.5 µM] | n
CCCCn1c(CNC(=O)C23CC4CC(CC(C4)C2)C3)nnc1SCC(=O)Nc1ccc(F)cc1 | n | u | x | n | n | n
Cc1ccc2c(c1)c(N=NC(N)=S)c(O)n2Cc1ccccc1 | n | n | n | u | n | n
COc1cc(-c2noc(-c3ccc(NCC4CCCO4)c([N+](=O)[O-])c3)n2)cc(OC)c1OC (stereo not given) | x | n | x | n | n | n
CC(C)(C)c1cc(C(=O)NCCN2CCCC2)cc(C(C)(C)C)c1 | n | 13µM | n | n | n | u
CCC1CCCCN1CCCNC(=O)c1cn(CC)c2ccc(S(=O)(=O)N3CCc4ccccc4C3)cc2c1=O (stereo not given) | n | u | n | n | n | n
COc1cc(CNCc2ccccc2Cl)ccc1OCC(=O)NC1CCCCC1 | n | 10µM | n | n | n | n
CCOC(=O)c1cnc2ccc(C)cc2c1Nc1ccc(OCc2ccccc2Cl)cc1 | x | 11.2µM | x | n | n | n
Cc1ccc(Oc2c(C=O)c3ccccc3n2C)cc1 | n | 5.01µM | n | n | n | n
Cc1cc(/C=N/Nc2ncnc(N)c2[N+](=O)[O-])c(C)n1-c1ccccc1 | n | 2.2µM | n | u | n | n
COC(=O)C1=C(C)NC(COC(N)=O)=C(C(=O)OC(C)C)C1c1cccc(Cl)c1Cl (stereo not given) | n | x | x | x | x | x
CC(C)CN(CC(C)C)C(=O)Nc1ccccc1F | n | 8.91µM | n | n | n | n
Fc1ccc2c(-c3cccc(C(F)(F)F)c3)c(-c3ccccc3)ncc2c1 | n | u | n | n | n | n
CCn1cc(C(=O)NCCN(CC(C)C)CC(C)C)c(=O)c2cc(S(=O)(=O)N3CCOCC3)ccc21 | n | 7.9µM | n | n | n | u

Bioassay records deposited in PubChem by National Center for Advancing Translational Sciences (NCATS).
